{"source": "PubChem BioAssay AID720597", "about": "(Broad Institute, 2013)", "note": "Potency and affinity values are given separately. A number with no mark means an inactive call.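 The calls were made as follows: active = fitted half-maximal dose no more than twice the top valid tested dose, for compounds that lower signal; inconclusive = fit invalid, or curve flat with activity between -70 and -30; inactive = potency past limit, curve flat within ±30, or signal increasing.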"}
{"target": "NAD-dependent protein deacylase sirtuin-5, mitochondrial (Homo sapiens) (UniProt Q9NXA8)", "sequence (Q9NXA8 whole entry, looked up)": "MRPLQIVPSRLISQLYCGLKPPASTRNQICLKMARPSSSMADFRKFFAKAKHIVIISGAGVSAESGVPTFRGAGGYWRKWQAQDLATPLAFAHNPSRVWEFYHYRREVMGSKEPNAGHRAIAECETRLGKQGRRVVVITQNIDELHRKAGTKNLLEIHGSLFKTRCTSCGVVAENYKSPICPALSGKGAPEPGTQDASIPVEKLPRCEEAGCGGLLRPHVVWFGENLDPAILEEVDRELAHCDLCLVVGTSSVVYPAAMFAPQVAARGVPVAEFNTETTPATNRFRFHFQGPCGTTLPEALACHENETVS", "test": "blockers of sirtuin-5 peptide desuccinylation – biochemical, fluorescence imaging, cherry-pick, set 6, dose response (AID 720597);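 also: lower AMC signal can also come from blocking the trypsin step; 0% = median of neutral control wells and -100% = median of positive control wells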", "settings": "Purified SirT5, succinyl-peptide-AMC/trypsin fluorescence; series mostly up to 15 µM; activity change, negative = inhibition: at the top concentration", "units": {"activity change, negative = inhibition": "%"}}
{"smiles": "COc1ccc(S(=O)(=O)Nc2ccc3c(c2)C(=O)N([C@H](C)CO)C[C@@H](C)[C@@H](CN(C)Cc2ccc(Oc4ccccc4)cc2)O3)cc1", "activity change, negative = inhibition": 4.75}
{"smiles": "COc1ccc(CN(C)C[C@@H]2Oc3ccc(NC(=O)Nc4ccc(OC)cc4)cc3C(=O)N([C@@H](C)CO)C[C@H]2C)cc1", "activity change, negative = inhibition": -0.857}
{"smiles": "O=C(C[C@@H]1CC[C@@H]2[C@H](COC[C@@H](O)CN2Cc2ccc3c(c2)OCO3)O1)N1CCOCC1", "activity change, negative = inhibition": -7.73}
{"smiles": "C[C@H](CO)N1C[C@H](C)[C@H](CN(C)Cc2ccc(Oc3ccccc3)cc2)Oc2ccc(NC(=O)Cc3ccccc3)cc2C1=O", "activity change, negative = inhibition": -9.54}
{"smiles": "COc1ccc(NC(=O)N(C)C[C@@H]2Oc3cc(C#CCC(C)C)ccc3S(=O)(=O)N([C@@H](C)CO)C[C@@H]2C)cc1", "activity change, negative = inhibition": -5.11}
{"smiles": "C[C@H]1CN([C@@H](C)CO)S(=O)(=O)c2ccc(C#CC3CC3)cc2O[C@@H]1CN(C)C(=O)Cc1ccncc1", "activity change, negative = inhibition": -21}
{"smiles": "CCCC#Cc1ccc2c(c1)O[C@@H](CN(C)C(=O)c1cnccn1)[C@@H](C)CN([C@@H](C)CO)S2(=O)=O", "activity change, negative = inhibition": -11.5}
{"smiles": "C[C@@H]1CN([C@@H](C)CO)C(=O)c2cc(NS(=O)(=O)c3ccccc3)ccc2O[C@@H](C)CCCCO[C@@H]1CN(C)S(=O)(=O)c1ccc(F)cc1", "activity change, negative = inhibition": -29}
{"smiles": "C[C@H](CO)N1C[C@H](C)[C@@H](CN(C)Cc2ccc(Cl)c(Cl)c2)Oc2ccc(NC(=O)CCCCCC(=O)Nc3ccccc3N)cc2CC1=O", "activity change, negative = inhibition": 3.52}
{"smiles": "Cc1ccc(CN(C)C[C@@H]2OCc3cnnn3CCCC(=O)N([C@H](C)CO)C[C@@H]2C)cc1", "activity change, negative = inhibition": 2.7}
{"smiles": "Cc1ccc(S(=O)(=O)N(C)C[C@@H]2OCCCC[C@H](C)Oc3ccc(NS(=O)(=O)c4ccc(Cl)cc4)cc3C(=O)N([C@@H](C)CO)C[C@H]2C)cc1", "activity change, negative = inhibition": -0.777}
